{"source": "paper PMC4552634", "about": "“A New Set of Chemical Starting Points with Plasmodium falciparum Transmission-Blocking Potential for Antimalarial Drug Discovery” (PLoS ONE, 2015)", "note": "Out of some 13,000 compounds screened, about 3,200 (25%) showed an effect of 50% or more. The list shows a part of the results.", "data": [{"tested_on": "P. falciparum stage V gametocytes", "parameters": "BacTiter-Glo ATP luminescence viability of purified stage V gametocytes in 384-well plates, per cent inhibition versus DMSO", "settings": "48 h, 5 µM; inhibitor", "units": {"% Inhibition": "%"}, "values": [{"compound": "COc1ccc(NC(=O)c2cc(-c3ccc(NC(C)=O)cc3)cnc2N)cc1", "note": "[TCMDC-135658]", "% Inhibition": 32}, {"compound": "COc1ccc(N2CCN(CCCCNC(=O)c3ccc(NC(=O)c4ccc(C(F)(F)F)cc4)cc3)CC2)c(OC)c1", "note": "[TCMDC-138132]", "% Inhibition": -49.13}, {"compound": "CCc1ccc(CN2CCC(CNC(=O)c3cc(-c4cccc(Cl)c4)cs3)C2)cc1", "note": "(centres unmarked) [TCMDC-134434]", "% Inhibition": 86.46}, {"compound": "COc1ccc2nc3cc(Cl)ccc3c(NCCCCN)c2c1", "note": "[TCMDC-137526]", "% Inhibition": 92.71}, {"compound": "C=CCc1cc(C2CCN(CCCCNC(=O)c3ccc(-c4ccc(C#N)cc4)cc3)CC2)c(OCC(N)=O)c2c1CCCC2", "note": "[TCMDC-135625]", "% Inhibition": -14.83}, {"compound": "CC(C)CNC(=O)c1cncc(-c2ccc(CNC3Cc4ccccc4C3)cc2)c1", "note": "[TCMDC-134241]", "% Inhibition": -1.576}, {"compound": "O=C(Nc1cccc(-c2cccc(-c3nc4ccc(C(F)(F)F)cc4[nH]3)c2)c1)c1cccnc1", "note": "[TCMDC-136925]", "% Inhibition": -23.9}, {"compound": "COc1cc(NC(=O)CCCN2CCN(c3cccc(Cl)c3Cl)CC2)ccc1N1CCN(C(C)C)CC1", "note": "[TCMDC-136697]", "% Inhibition": 87.5}, {"compound": "O=C(NCC1CCN(CC2CCCCC2)C1)c1cc(-c2cccc(Cl)c2)cs1", "note": "(centres unmarked) [TCMDC-134423]", "% Inhibition": 42.83}, {"compound": "CSc1ccc(NC(=O)Nc2cc(C)nc3ccccc23)cc1", "note": "[TCMDC-139394]", "% Inhibition": 23.44}, {"compound": "Cc1cc(-c2cccc(CNCCc3ccc(Cl)cc3)c2)cnc1N", "note": "[TCMDC-138091]", "% Inhibition": 14.17}, {"compound": "O=S(=O)(NCCN1CCCC1)c1ccc(-c2cccc(CNCc3ccc(F)cc3)c2)cc1", "note": "[TCMDC-132407]", "% Inhibition": 38.56}, {"compound": "CC(CN(C)C)C(=O)Nc1cccc(-c2cccc(-c3nc4ccccc4[nH]3)c2)c1", "note": "(centres unmarked) [TCMDC-137101]", "% Inhibition": 94.09}, {"compound": "COc1ccc(CNCCc2cccs2)cc1-c1ccc(S(=O)(=O)NCCN2CCCC2)cc1", "note": "[TCMDC-132475]", "% Inhibition": 76.8}, {"compound": "CN(C)CCNC(=O)N1CCCN(c2ncnc3cc(-c4ccc(Cl)cc4)sc23)CC1", "note": "[TCMDC-134387]", "% Inhibition": 97.42}, {"compound": "CC[C@H]1CN2CC[C@@H]1C[C@H]2[C@H](O)c1cc(-c2ccc(Cl)c(Cl)c2)nc2ccc(O)cc12", "note": "[TCMDC-141362]", "% Inhibition": 95.45}, {"compound": "CCCc1cc(Cc2cnc(N)nc2N)ccc1OCCCCCC(=O)OCC", "note": "[TCMDC-137232]", "% Inhibition": -11.7}, {"compound": "Oc1ccc2[nH]c(-c3ccc(F)cc3F)nc2c1CN1CCC(O)(c2ccccc2)CC1", "note": "[TCMDC-136532]", "% Inhibition": -67.95}, {"compound": "CN(C)Cc1cccc(-c2ccc(NC(=O)c3ccc4c(=O)n(CC5CCCO5)cnc4c3)cc2)c1", "note": "(centres unmarked) [TCMDC-132365]", "% Inhibition": 80.9}, {"compound": "CC(C)c1ccc(N2CCN(CCCCNC(=O)c3ccc(NC(=O)c4cc(Cl)cc(Cl)c4)cc3)CC2)cc1", "note": "[TCMDC-138232]", "% Inhibition": -31.61}, {"compound": "O=C(NCC1CCC(C(=O)NCCc2ccc(Cl)c(Cl)c2)CC1)c1ccc(O)c(-c2ccc(Cl)c(Cl)c2)c1", "note": "(centres unmarked) [TCMDC-140893]", "% Inhibition": 30.85}, {"compound": "CC(=O)NC1=NC(C)(C)N(OCCCOc2ccc(Cl)c(Cl)c2)C(NC(C)=O)=N1", "note": "[TCMDC-131742]", "% Inhibition": 2.376}, {"compound": "Cc1cc(OCCCN2CCCCC2)ccc1NC(=O)COc1ccc(Cl)cc1C(=O)c1cc(Cl)cc(C#N)c1", "note": "[TCMDC-134725]", "% Inhibition": 48.49}, {"compound": "COc1ccc(NC(=O)NC2CCN(c3ccnc4cc(Cl)ccc34)CC2)cc1", "note": "[TCMDC-133573]", "% Inhibition": -92.42}, {"compound": "Cc1cc2nc(-c3ccc(C(=O)NCc4ccc(C(C)(C)C)cc4)cc3)[nH]c2cc1C", "note": "[TCMDC-140433]", "% Inhibition": -24.96}, {"compound": "O=C(N[C@H]1CCN(CCc2ccc(O[C@H]3CCNC3)c(Cl)c2)C1)c1ccc(Cl)c(Cl)c1", "note": "[TCMDC-141068]", "% Inhibition": 47.4}, {"compound": "FC(F)(F)COc1c(CCNCCCCNCCc2ccc3ccccc3c2OCC(F)(F)F)ccc2ccccc12", "note": "[TCMDC-137169]", "% Inhibition": 119.3}, {"compound": "CN1CCCC1CCCOC(=O)c1ccc(N)cc1", "note": "(centres unmarked) [TCMDC-131643]", "% Inhibition": -5.047}, {"compound": "Cc1c(C(=O)N2CCc3cc4nccc(N5CCN6CCC[C@H]6C5)c4cc32)cnn1-c1ccc(C#N)cc1", "note": "[TCMDC-141315]", "% Inhibition": 14.04}, {"compound": "COC(=O)c1ccc(CC(C)NCC(O)c2cccc(Br)c2)cc1", "note": "(centres unmarked) [TCMDC-131437]", "% Inhibition": 10.23}, {"compound": "COc1cc(-c2nc(-c3ccc4c(c3)CCC4=NO)c(-c3ccncc3)[nH]2)ccc1OCCN1CCCCC1", "note": "[TCMDC-141257]", "% Inhibition": 22.85}, {"compound": "CCCCCCCc1c2c(C)c(C(=O)OCC)nc-2cc2n1CC(C)=C2C", "note": "[TCMDC-124023]", "% Inhibition": 93.66}, {"compound": "CS(=O)(=O)c1ccc2nc(NC(=O)c3csnn3)sc2c1", "note": "[TCMDC-125074]", "% Inhibition": 49.99}, {"compound": "Cc1cc(NC(=O)c2ccco2)ccc1OC1CCN(Cc2ccc(C#N)cc2)CC1", "note": "[TCMDC-133956]", "% Inhibition": 24.43}, {"compound": "COc1ccc(-c2ccc(NC(=O)c3ccc(Cl)cc3)cc2)cc1CN(C)CCO", "note": "[TCMDC-132513]", "% Inhibition": 86.93}, {"compound": "COc1ccccc1Cn1ccnc1SCC(=O)Nc1cc(C(F)(F)F)ccc1Cl", "note": "[TCMDC-124736]", "% Inhibition": -16.43}, {"compound": "CN1CCCc2ccc(NC(=O)c3ccc(-c4cc(C(F)(F)F)nn4C)s3)cc2C1", "note": "[TCMDC-133945]", "% Inhibition": -15.63}, {"compound": "Fc1cccc(Cn2ncc3cc(Nc4ncnc5sc(C#Cc6ncc[nH]6)cc45)ccc32)c1", "note": "[TCMDC-135428]", "% Inhibition": -11.76}, {"compound": "COc1cc(NC(=O)c2ccc(-c3ccc(C(C)=O)cc3)s2)ccc1OCCN1CCCC1", "note": "[TCMDC-138864]", "% Inhibition": -4.371}, {"compound": "CCOc1cc(C(=O)Nc2ccc(-c3nc4ccccc4[nH]3)cc2)cc(OCC)c1OCC", "note": "[TCMDC-125676]", "% Inhibition": -48.5}, {"compound": "CCN(CC)CCN(Cc1ccc(-c2ccc(C(F)(F)F)cc2)cc1)C(=O)Cn1c(CCc2ccc(F)c(C#N)c2)nc(=O)c2ccccc21", "note": "[TCMDC-140957]", "% Inhibition": 85.6}, {"compound": "CCOC(=O)c1[nH]c(-c2cc(Cl)nc(Cl)c2)nc1NC(=S)NCCCN1CCOCC1", "note": "[TCMDC-138898]", "% Inhibition": -1.969}, {"compound": "Oc1cccc2c1CC(NCc1ccccc1)CC2", "note": "(stereo not drawn) [TCMDC-137987]", "% Inhibition": 8.096}, {"compound": "O=C(Nc1ccc(F)cc1)c1cnc(N2CCN(c3ccncc3)CC2)c(Cl)c1", "note": "[TCMDC-134599]", "% Inhibition": 47.6}]}]}
